# Measurements as given in PubChem BioAssay (NCATS).
# Inconclusive results are not listed. Entries that show only a call come without a potency. Calls of active or inactive are those of the source. Calls come from the whole dose curve; as a rule, active = well fitted curve in the direction sought with a large enough effect; inconclusive = small, poorly fitted or top-dose-only effect, or another doubt; inactive = no such curve, though single readings can be large; an effect the other way counts as inactive or inconclusive.
# What was measured:
# [1] = molecular target: Glutathione peroxidase 1 (Homo sapiens) (UniProt P07203); test: Primary qHTS Assay for Inhibitors of Recombinant Selenoprotein Glutathione Peroxidase 1 (GPX1) (AID 1845191); note: nearly all actives have a fitted effect of over 65% in size
# Chain of Glutathione peroxidase 1 (Homo sapiens) (P07203 whole entry, looked up): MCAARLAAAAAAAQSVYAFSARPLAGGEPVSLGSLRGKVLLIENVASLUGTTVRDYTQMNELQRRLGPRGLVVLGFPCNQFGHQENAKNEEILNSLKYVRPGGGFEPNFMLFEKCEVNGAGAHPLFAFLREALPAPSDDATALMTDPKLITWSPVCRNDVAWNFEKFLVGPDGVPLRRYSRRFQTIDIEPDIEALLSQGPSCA
# Summary of the method: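 NADPH consumption tracked by fluorescence at 340/450 nm between t=0 and t=15 min, room temperature. Final mix: 10 nM GPX1, 100 nM glutathione reductase, 1 mM GSH, 0.5 mM NADPH, 0.5 mM cumene hydroperoxide, 0.01% BSA; 30 min compound–enzyme preincubation.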
# [2] = molecular target: Phospholipid hydroperoxide glutathione peroxidase GPX4 (Homo sapiens) (UniProt P36969); test: Primary qHTS Assay for Inhibitors of Recombinant Selenoprotein Glutathione Peroxidase 4 (GPX4) (AID 1845192); note: nearly all actives have a fitted effect of over 65% in size
# Chain of Phospholipid hydroperoxide glutathione peroxidase GPX4 (Homo sapiens) (P36969 whole entry, looked up): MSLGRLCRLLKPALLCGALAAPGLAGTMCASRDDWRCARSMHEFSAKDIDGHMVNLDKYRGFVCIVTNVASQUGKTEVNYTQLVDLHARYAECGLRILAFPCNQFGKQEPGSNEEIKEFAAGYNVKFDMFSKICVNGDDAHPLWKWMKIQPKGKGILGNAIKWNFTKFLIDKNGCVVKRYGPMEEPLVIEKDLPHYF
# Summary of the method: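 NADPH consumption followed by fluorescence at 340/450 nm, t=0 and after 15 min at room temperature. Reaction started with cumene hydroperoxide (0.5 mM final) after 30 min compound–GPX4 preincubation; final 200 nM GPX4, 100 nM GR, 1 mM GSH, 0.5 mM NADPH.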
# [3] = molecular target: Metallo-beta-lactamase type 2 (Klebsiella pneumoniae) (UniProt C7C422); test: qHTS to identify inhibitors of the New Delhi Metallo-beta-lactamase (NDM): assay validation screen against the NCATS LOPAC Collection (AID 1794843);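 note: nitrocefin turnover by NDM-1 measured as 485 nm absorbance at plateau; series mostly up to about 38 µM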
# Chain of Metallo-beta-lactamase type 2 (Klebsiella pneumoniae) (C7C422 whole entry, looked up): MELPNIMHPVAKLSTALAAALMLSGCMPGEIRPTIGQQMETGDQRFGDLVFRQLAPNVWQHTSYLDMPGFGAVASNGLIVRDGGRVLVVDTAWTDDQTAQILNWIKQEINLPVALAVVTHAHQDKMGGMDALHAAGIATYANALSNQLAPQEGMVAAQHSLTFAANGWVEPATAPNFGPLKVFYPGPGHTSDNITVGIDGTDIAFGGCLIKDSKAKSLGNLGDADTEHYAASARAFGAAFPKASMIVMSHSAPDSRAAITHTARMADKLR
# Summary of the method: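 NDM-1 at 2 nM final in 50 mM HEPES pH 7.0, 1 uM ZnSO4, 0.01% Tween20, preincubated with LOPAC compounds pinned in DMSO; 50 uM nitrocefin (stock) added. Hydrolysis read as absorbance at 485 nm in the plateau phase.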
# [4] = molecular target: Luciferin 4-monooxygenase (Photinus pyralis) (UniProt P08659); test: Primary firefly luciferase (FLuc) qHTS assay for identification of artifact compounds. (AID 1845220); details: outcome: dose series up to 54.1 µM unless noted; note: nearly all actives have a fitted effect of over 60% in size
# Summary of the method: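 FLuc 10 nM; luciferin 10 uM; ATP 10 uM; Tris-acetate pH 7.6, Mg-acetate 10 mM; 15 min RT preincubation; 5 min reaction; luminescence.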
# [5] = Primary fluorescence-based thiol-reactive (MSTI) qHTS assay for identification of artifact compounds. (AID 1845221);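 note: series mostly up to about 54 µM; thiol-reactive compounds lower the probe fluorescence signal; nearly all actives have a fitted effect of over 65% in size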
# Summary of the method: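 qHTS titration of compound; 4 uM MSTI, PBS pH 7.4, 2% DMSO; 1 h RT, dark; fluorescence 525/598 nm; normalized to Acetyl-MSTI and MSTI; 4-parameter Hill fit.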
# [6] = tested on: Nanoluciferase (engineered Oplophorus gracilirostris luciferase); test: Primary Nanoluciferase (NLuc) qHTS assay for identification of artifact compounds. (AID 1845222);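 note: NLuc secreted into diluted conditioned medium of S16 cells; series mostly up to about 54 µM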
# Summary of the method: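 NLuc from S16 cell medium (1:55) plus test compounds, 15 min, room temperature. Luminescence after Nano-Glo (1:100) addition, 5 min.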
# [7] = Primary redox qHTS assay for identification of artifact compounds. (AID 1845223)
# Summary of the method: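 Redox-cycling detection via DTT (250 uM final) oxidation coupled to Amplex Red (25 uM)/HRP (250 mU/mL) in HBSS. 15 min preincubation plus 30 min after DTT, room temperature. Ex/Em 525/598 nm; 4-parameter Hill fit against DMSO and 10 uM DA3003.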
smiles,measurement,setting,value
CC(=O)O[C@@]12CO[C@@H]1C[C@H](O)[C@@]1(C)C(=O)[C@H](O)C3=C(C)[C@@H](OC(=O)[C@H](O)[C@@H](NC(=O)OC(C)(C)C)c4ccccc4)C[C@@](O)([C@@H](OC(=O)c4ccccc4)[C@H]21)C3(C)C,Potency,[1],inactive
NS(=O)(=O)c1cc2c(cc1C(F)(F)F)NC(Cc1ccccc1)NS2(=O)=O (centres undefined),Potency,[1],inactive
same,Potency,[2],inactive
CN1[C@@H]2CC(OC(=O)[C@H](CO)c3ccccc3)C[C@H]1[C@@H]1O[C@@H]12 (some centres undefined),Potency,[1],inactive
same,Potency,[2],inactive
Oc1ccc(C(O)CNCCCCCCNCC(O)c2ccc(O)c(O)c2)cc1O (centres undefined),Potency,[1],inactive
same,Potency,[2],inactive
CN1CCC[C@@H]1Cc1c[nH]c2ccc(CCS(=O)(=O)c3ccccc3)cc12,outcome,[3],inactive
same,Potency,[1],inactive
same,Potency,[2],inactive
same,outcome,[4],inactive
same,Potency,[5],inactive
same,outcome,[6],inactive
same,outcome,[7],inactive
COc1ccccc1O,Potency,[1],inactive
same,Potency,[2],inactive
CC(C)(C(=O)O)c1ccc(C(O)CCCN2CCC(C(O)(c3ccccc3)c3ccccc3)CC2)cc1 (centres undefined),outcome,[3],inactive
same,Potency,[1],inactive
same,Potency,[2],inactive
same,outcome,[4],inactive
same,Potency,[5],inactive
same,outcome,[6],inactive
same,outcome,[7],inactive
COc1ccc2cc1Oc1cc3c(cc1OC)CC[N+](C)(C)[C@H]3Cc1ccc(cc1)Oc1c(OC)c(OC)cc3c1[C@@H](C2)[N+](C)(C)CC3,Potency,[1],inactive
same,Potency,[2],inactive
Nc1ncnc2c1ncn2[C@@H]1O[C@H](CO)[C@@H](O)[C@H]1O,outcome,[3],inactive
same,Potency,[1],inactive
same,Potency,[2],inactive
C[C@](N)(Cc1ccc(O)cc1)C(=O)O,Potency,[1],inactive
same,Potency,[2],inactive
CN(C)CCOC(C)(c1ccccc1)c1ccccn1 (centres undefined),outcome,[3],inactive
same,Potency,[1],inactive
same,Potency,[2],inactive
C=Cc1c(C)c2cc3[nH]c(cc4nc(cc5nc(cc1[nH]2)C(C)=C5CCC(=O)O)C(CCC(=O)O)=C4C)c(C)c3C=C,Potency,[1],inactive
same,Potency,[2],inactive
CC(=O)c1ccc2c(c1)N(CCCN(C)C)c1ccccc1S2,outcome,[3],inactive
same,Potency,[1],inactive
same,Potency,[2],inactive
C#CCN(C)Cc1ccccc1,outcome,[3],inactive
same,Potency,[1],inactive
same,Potency,[2],inactive
CCCCN(CCCC)CCCOC(=O)c1ccc(N)cc1,Potency,[1],inactive
same,Potency,[2],inactive
NC(CSCC(=O)O)C(=O)O (centres undefined),Potency,[1],inactive
same,Potency,[2],inactive
Nc1ccc(S(=O)(=O)NC(=O)c2ccccc2)cc1,Potency,[1],inactive
same,Potency,[2],inactive
CCN(CC)CCOC(=O)C1(C2CCCCC2)CCCCC1,Potency,[1],inactive
same,Potency,[2],inactive
Nc1ccc(S(=O)(=O)Nc2ccc(Cl)nn2)cc1,Potency,[1],inactive
same,Potency,[2],inactive
COCCOC(=O)C1=C(C)NC(C)=C(C(=O)OC/C=C/c2ccccc2)C1c1cccc([N+](=O)[O-])c1 (centres undefined),Potency,[1],inactive
same,Potency,[2],inactive
CCCCC(CC)COC(=O)c1ccccc1O (centres undefined),Potency,[1],inactive
same,Potency,[2],inactive
CC(O)COc1ccccc1 (centres undefined),Potency,[1],inactive
same,Potency,[2],inactive
NCCNCCNCCNCCN,outcome,[1],inactive [at 9.52 µM]
same,outcome,[2],inactive [at 9.73 µM]
CC(C)NC[C@H](O)c1ccc(O)c(O)c1,Potency,[1],inactive
same,Potency,[2],inactive
Cc1c(O)cccc1C(=O)N[C@@H](CSc1ccccc1)[C@H](O)CN1C[C@H]2CCCC[C@H]2C[C@H]1C(=O)NC(C)(C)C,Potency,[1],inactive
same,Potency,[2],inactive
CCOC(=O)c1ccc(O)cc1,Potency,[1],inactive
same,Potency,[2],inactive
CCN(CC)CCNC(C(=O)OCCC(C)C)c1ccccc1 (centres undefined),Potency,[1],inactive
same,Potency,[2],inactive
Cn1cc[nH]c1=S,Potency,[1],inactive
same,Potency,[2],inactive
CCCCCCCCCCCCOS(=O)(=O)O,Potency,[1],inactive
same,Potency,[2],inactive
CC[C@@]1(c2ccccc2)NC(=O)N(C)C1=O,Potency,[1],inactive
same,Potency,[2],inactive
O=Cc1ccccc1C=O,Potency,[1],inactive
same,Potency,[2],inactive
OCCN1CCN(CCCN2c3ccccc3Sc3ccc(Cl)cc32)CC1,Potency,[1],inactive
same,Potency,[2],inactive
O=C1N=C(O)CN1/N=C/c1ccc(-c2ccc([N+](=O)[O-])cc2)o1,Potency,[1],inactive
same,Potency,[2],inactive
C/C(=C(\CCOP(=O)(O)O)SC(=O)c1ccccc1)N(C=O)Cc1cnc(C)nc1N,outcome,[1],inactive [at 4.49 µM]
same,outcome,[2],inactive [at 4.52 µM]
CN1CCCCC1CCN1c2ccccc2Sc2ccc(S(C)=O)cc21 (centres undefined),Potency,[1],inactive
same,Potency,[2],inactive
O=C(O)[C@H](O)c1ccccc1,Potency,[1],inactive
same,Potency,[2],inactive
c1ccc2c(CC3=NCCN3)cccc2c1,Potency,[1],inactive
same,Potency,[2],inactive
CCCOC(=O)c1ccccc1,Potency,[1],inactive
same,Potency,[2],inactive
C[C@H](N)[C@H](O)c1cccc(O)c1,Potency,[1],inactive
same,Potency,[2],inactive
C[C@H]1O[C@H](O[C@H]2[C@H](O)[C@@H](O)[C@@H](O[C@H]3[C@H](O)[C@@H](O)[C@H](O)O[C@@H]3CO)O[C@@H]2CO)[C@H](O)[C@@H](O)[C@@H]1N[C@H]1C=C(CO)[C@@H](O)[C@H](O)[C@H]1O,Potency,[1],inactive
same,Potency,[2],inactive
Cc1cc(O)cc2c1O[C@](C)(CCC[C@H](C)CCC[C@H](C)CCCC(C)C)CC2,Potency,[1],inactive
same,Potency,[2],inactive
CCN(CC)C(C)CN1c2ccccc2Sc2ccccc21 (centres undefined),Potency,[1],inactive
same,Potency,[2],inactive
CC(=O)CCC(=O)O,Potency,[1],inactive
same,Potency,[2],inactive
CC(CN(C)C)CN1c2ccccc2CCc2ccccc21 (centres undefined),Potency,[1],inactive
same,Potency,[2],inactive
CCCCOC(=O)c1ccc(O)cc1,Potency,[1],inactive
same,Potency,[2],inactive
CC(C)(C)c1onc(OCP(=O)(O)O)c1CC(N)C(=O)O (centres undefined),Potency,[1],inactive
same,Potency,[2],inactive
CC1=C(CC(=O)O)c2cc(F)ccc2/C1=C\c1ccc(S(C)(=O)=O)cc1,Potency,[1],inactive
same,Potency,[2],inactive
O=C(O)Cc1sc(-c2ccccc2)nc1-c1ccc(Cl)cc1,Potency,[1],inactive
same,Potency,[2],inactive
